Values joined by “and” are separate entries in the source; they are usually repeats but may differ in a detail not shown here. Equal entries are not always repeated. ± gives the standard deviation.

In this experiment the test system is OVCAR-3-derived ovarian cancer stem-like cells (spheroids). The experiment is described as follows: cell growth relative to untreated control; higher = more growth (less inhibition). Conditions: 2.29 µM; 96 h. Summed up: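 OVCAR-3 spheroid-derived stem-like cells were trypsin-dissociated, seeded at 50,000 cells/mL in stem cell medium in ultra-low attachment 96-well plates and preincubated 24 h. Compounds were then added at 2.29 uM for 96 h at 37°C, 5% CO2, in 4 replicate wells. Viability was read as TOX8 resazurin fluorescence (ex 560/em 590 nm) after 4 h. Percent growth was calculated relative to untreated wells after blank subtraction and Grubbs outlier removal.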
As to `CN(C)CCCN1c2ccc3ccccc3c2Sc2cccc(Cl)c21`, the cell growth was found to be 104 ± 19%. The same measure for `COc1ccc2cc1Oc1ccc(cc1)CC1c3c(cc(OC)c4c3Oc3cc5c(cc3O4)CCNC5C2)CCN1C` (centres undefined): 71.8 ± 23%. For `O=C(N=Nc1c(O)[nH]c2c(Cl)cc(Cl)cc12)c1ccccc1O`, the cell growth came out at 93.1 ± 22%. The result for `CSCC(CO)NC(=O)/C=C/c1c(C)[nH]c(=O)[nH]c1=O` (centres undefined) reads 82.8 ± 9.5%. `O=c1[nH]c(=O)n(C2CCCO2)cc1F` (centres undefined) gave a cell growth of 24.9 ± 6.8%. As for `O=C(c1nc2ccc(Cl)cc2[nH]c1=O)C(O)c1ccc2c(c1)OCO2` (centres undefined), the cell growth was determined as 109 ± 61%. The same measure for `COc1ccc(/C=C2\CCCc3ccccc3C2=O)cc1`: 54.4 ± 10%; for `O=c1c(O)c(-c2ccc(O)c(O)c2)oc2cc(O)ccc12`: 94.3 ± 22%. The result for `CCOC(=O)C1=C(O)CSC1=Nc1ccc(N=C2SCC(O)=C2C(=O)OCC)cc1` reads 108 ± 30%; that for `CC(C)=CCC(OC(=O)C=C(C)C)C1=CC(=O)c2c(O)ccc(O)c2C1=O` (centres undefined), 35 ± 16%. The result for `Cc1c2cc[n+](CCN3CCCCC3)cc2c(C)c2c1[nH]c1ccc(O)cc12` reads 146 ± 52%; that for `N#Cc1ccccc1NC(=O)C(=O)C(C(=O)c1ccccc1F)C1OC(=O)c2ccccc21` (centres undefined), 98.8 ± 24%; that for `CN(Cc1cnc2nc(N)nc(N)c2n1)c1ccc(C(=O)N[C@@H](CCC(=O)O)C(=O)O)cc1`, 96.7 ± 31%. As to `CC(C)C1=CC2=CC[C@@H]3[C@](C)(CCC[C@@]3(C)C(=O)O)[C@H]2CC1`, the cell growth was found to be 114 ± 10%. The same measure for `O=C1Nc2c(Cl)cc(Cl)cc2C1=NN=Cc1ccco1`: 84.3 ± 20%; for `COC(=O)C[S+]([O-])c1ccccc1` (centres undefined): 84.6 ± 18%; for `[Mo]`: 97% and 106%.

On to `Nc1ccc2c(c1)S(=O)(=O)c1cc(N)ccc1-2`, for which the cell growth stood at 112 ± 21%.

Take `CCOC(=O)CCn1ncc(Cl)c(Cl)c1=O`: the cell growth stood at 74.8 ± 21%. `CCCCn1c2c(n(CCCC)c1=S)-c1c(n(CCCC)c(=S)n1CCCC)SSSS2` showed a cell growth of 27.2 ± 5.8%. The same measure for `COc1ccc(N=C2C(=Nc3ccc(OC)cc3)N(c3ccc(N(C)C)cc3)C(=S)N2c2ccc(OC)cc2)cc1`: 72.3 ± 12%; for `O=C1OC(c2ccco2)=N/C1=C\c1ccc(Cl)c(Cl)c1`: 17.7 ± 5%.

In turn, `Cc1ccc(/C=C2\CNC/C(=C\c3ccc(C)cc3)C2=O)cc1` came in with a cell growth of 44.5 ± 10%. `COc1cc2c3c(n(C)c(=O)c2cc1OC)-c1cc2c(cc1C3=O)OCO2` had a cell growth of 101 ± 38%. Consider `C=C1C(=O)OCC2C(C(=O)O)=CC3C(C)C(C)=CC123` (centres undefined), for which the cell growth was 76.4 ± 10%. The molecule `O=c1ncccn1C1OC(CO)C(O)C1F` (centres undefined) registered a cell growth of 113 ± 22%. The result for `CCCN(CCC)C(=S)Sc1nc(C)nc(N2CCN(c3nc(C)nc(SC(=S)N(CCC)CCC)c3[N+](=O)[O-])CC2)c1[N+](=O)[O-]` reads 107 ± 22%; that for `CCCCCCCCCc1c(Cl)nc(Cl)nc1Cl`, 113 ± 24%; that for `CCOC(C)C(C=NNC(N)=S)=NNC(N)=S` (centres undefined), 23 ± 5.7%.

`CCN1/C(=C\C(C)=C\c2sc3ccccc3[n+]2CC)Sc2ccccc21` gave a cell growth of 31.4 ± 6.9%. The same measure for `COC(=O)c1ccc(=O)c2nc3/c(=C/O)c(O)cc(=O)c3[nH]c12`: 109 ± 44%.

Turning to `O=C1C=C(Nc2ccccc2C(=O)CC(=O)C(=O)Nc2ccc(Cl)c(Cl)c2)c2ccccc2C1=O`, the cell growth is 79.6 ± 13%.

With `COC1C(O)=C2C(=O)OC(C)(O)/C=C/C=C\C=C/C=C/C(c3ccccc3)NC(=O)/C=C/C=C/C=C/C=C/C2(C)C1O` (centres undefined), the cell growth was 71.7 ± 31%. In turn, `NC(=Nc1nc(-c2ccccn2)cc2ccccc12)c1ccccn1` returned a cell growth of 9.1 ± 2.3%. The same measure for `COc1ccc2c(c1)C=C([N+](=O)[O-])C(C1OC(C)(C)OC1C1COC(C)(C)O1)O2` (centres undefined): 84.6 ± 23%; for `NC(N)=NCCCS(=O)(=O)Nc1ccc(Nc2c3ccccc3nc3cc([N+](=O)[O-])ccc23)cc1`: 127 ± 32%.

`Cc1c2ccnc(C(N)=O)c2c(C)c2c1[nH]c1ccccc12`: the cell growth came out at 113 ± 10%. The same measure for `C[C@@H]1CC[C@H]2C(C)(C)[C@H]3C[C@@]12CC[C@@]3(C)O`: 48.3 ± 7%.

As to `Cc1ccc(NC(=S)C#N)c(C)c1`, the cell growth amounted to 89.9 ± 27%.

Values taken from the supplement of paper PMC3484114.
